Results taken from ChEMBL document CHEMBL1157539, “Thousands of chemical starting points for antimalarial lead identification” (Nature, 2010).

Key:
Format in all cases: functional
Plasmodium falciparum [1] = experiment: GSK_TCMDC: Inhibition of Plasmodium falciparum 3D7 in whole red blood cells, using parasite LDH activity as an index of growth. Test compounds present at 2uM
Plasmodium falciparum [2] = experiment: GSK_TCMDC: Inhibition of Plasmodium falciparum Dd2 in whole red blood cells, using parasite LDH activity as an index of growth. Test compounds present at 2uM
HepG2 = experiment: GSK_TCMDC: Percent inhibition of human HepG2 cell line. Test compounds present at 10uM.

Structure (SMILES)	Inhibition (Plasmodium falciparum [1]) [%]	Inhibition (Plasmodium falciparum [2]) [%]	Inhibition (HepG2) [%]
Cc1cc(C2NC(=O)c3ccccc3N2)c(C)n1-c1ccc2c(c1)OCO2 (stereo unspecified)	86	85	13
Cc1ccc(Nc2nc(C)cc(N3CCN(c4ccccc4)CC3)n2)cc1	93	72	4
CCCCCc1cnc2nc(N)nc(N)c2c1.O=S(=O)(O)CCO	82	6	72
NCC1CCCN1Cc1cccc(-c2ccc(-c3nc4cc(C(F)(F)F)ccc4[nH]3)s2)c1.O=C(O)C(F)(F)F (stereo unspecified)	100	96	17
OCc1ccc(-c2cncc(Nc3cccc(Cl)c3)c2)cc1	95	100	4
CC(=O)c1ccc(NC(=O)CSc2nc(-c3ccccc3Cl)ns2)cc1	89	72	0
CCCNC(=O)c1ccnc(-c2ccc(CNC3Cc4ccccc4C3)cc2)c1.O=C(O)C(F)(F)F	92	21	24
Cc1cccc(CNc2nc(C)cc(N[C@@H](CC(C)C)C(=O)NCCOc3ccccc3)n2)c1.O=C(O)C(F)(F)F	93	35	15
Fc1ccc(-c2nc(NCc3cccc(C(F)(F)F)c3)nn2-c2cccc(C(F)(F)F)c2)cc1C(F)(F)F	90	58	2
COc1cc(OC)c(OC)cc1C=NN=c1cc(C)[nH]c2ccccc12	100	95	5
COc1ccc(O)c(C(=O)c2cc(C(=O)NC3CCCCC3)c(=O)n(C3CCCCC3)c2)c1	99	62	8
COc1ccc(-c2csc3ncnc(Cl)c23)cc1	96	97	0
CCN1CCC(N2CCC(C(=O)Nc3cccc(-c4cccc(Cl)c4)c3)CC2)CC1	91	82	54
CCCC(=O)c1cnc2cc(O)ccc2c1Nc1ccccc1C	99	93	14
N#Cc1ccc(N2CCN(Cc3cccc(-c4cccc(-c5nc6cc(F)ccc6[nH]5)c4)c3)CC2)nc1.O=C(O)C(F)(F)F	90	52	26
Cc1cccc2[nH]c(-c3cc(-c4cn[nH]c4)cnc3N)nc12	100	93	37
O=[N+]([O-])c1cccc(/C=N/Nc2ccnc3cc(F)ccc23)c1	100	100	4
Cn1nc2ccc3ccccc3c2nc1=N.I	91	85	100
COc1cccc(-c2cc(C(=O)Nc3cc(Oc4ccc(O)cc4)cc([N+](=O)[O-])c3)on2)c1	89	30	16
CCOC(=O)C1=C(C)NC(Cn2ccnc2)=C(C(=O)OCC)C1c1ccc(C(C)(C)C)cc1.Cl (stereo unspecified)	100	33	8
COc1cccc(C2CCN(CCN3CCC(NC(=O)c4ccc(-c5ccc(C#N)cc5)cc4)CC3)CC2)c1	98	47	28

Structure (SMILES)	Inhibition (Plasmodium falciparum [1]) [%]	Inhibition (Plasmodium falciparum [2]) [%]	Inhibition (HepG2) [%]
Cc1ccc(-c2nc(N3CCN(C(=O)c4ccco4)CC3)c3ccc(Cl)cc3n2)cc1	90	78	17
O=C(C=Cc1ccc(Cl)c(Cl)c1)NCCCCCN1CCC(CCCNS(=O)(=O)c2ccc(Br)cc2)CC1	93	25	74
O=C(CCc1c[nH]cn1)Nc1ccc(-c2cccc(-c3nc4ccccc4[nH]3)c2)cc1	100	42	12
CCOc1cccc2nc(NCCCNCc3ccc(Cl)c(Cl)c3)cc(NCCCNCc3ccc(Cl)c(Cl)c3)c12	98	58	96
O=C(NCCN1CCCC1)c1cccc(-c2ccc(-c3nc4cc(C(F)(F)F)ccc4[nH]3)cc2)c1	100	99	34
CN(c1ccc2c(c1)nc(Nc1ccc(Cl)cc1)n2C)c1ccnc(Nc2ccc(CS(C)(=O)=O)cc2)n1.Cl	97	52	91
COc1ccc2c(NN=Cc3ccc(Cl)cc3)ccnc2c1	100	100	8
COc1ccc(NC(=O)c2csc(-c3cc(NC(=O)c4ccnc(N5CCCC5)c4)ccc3C)c2)cc1N1CCN(C)CC1.O=C(O)C(F)(F)F	100	80	4
O=c1cc(NCCCNCc2cc(Br)ccc2F)[nH]c2ccccc12	95	14	0
Br.CCCCc1ccc(CCNCCCCCCNCCc2ccc(O)c(O)c2)cc1	100	0	45
CCOc1c(CNCCCCCCNCc2ccc3ccccc3c2OCC)ccc2ccccc12.CS(=O)(=O)O	99	78	100
Cc1cc(Nc2ccc(O)cc2)nc2cc(O)ccc12.Cl	100	9	0
Cc1cccc2nc(-c3ccc(-c4ccc(CN5CCN(CCO)CC5)cc4)cc3)[nH]c12.O=C(O)C(F)(F)F	100	97	20
O=C(N[C@H]1CCN(Cc2ccc(OCCN3CCNCC3)c(Br)c2)C1)c1ccc(Cl)c(Cl)c1.O=C(O)C(F)(F)F	100	36	69
Cc1ccc(/C=C/C(=O)NCCCCCN2CCCN(C(=O)Nc3ccc(Cl)c(Cl)c3)CC2)cc1	95	1	24
Cc1cc(NC(=O)NCCN2CCC(NS(=O)(=O)c3ccccc3Cl)C2)c2ccccc2n1 (stereo unspecified)	97	43	1
CN(C)CCNC(=O)c1cccc(-c2cnc3ccc(NCc4ccc(Cl)c(Cl)c4)nn23)c1	100	53	31
Cc1cc(N/N=C/c2ccccc2[N+](=O)[O-])c2ccccc2n1	100	100	10
CCCOc1cccc(C(=O)N[C@@H](Cc2ccccc2)[C@H](O)CNCc2cccc(OC)c2)c1	100	18	14
COc1cc(NCC2(CNCc3cn(Cc4ccccc4)c4ccccc34)CCCCC2)nc2ccccc12.Cl	95	12	65
O=C(Nc1ccc(Cl)cc1)c1ccc(CN2CCCN(Cc3cccc(F)c3)CC2)cc1.O=C(O)C(F)(F)F	91	8	59

Structure (SMILES)	Inhibition (Plasmodium falciparum [1]) [%]	Inhibition (Plasmodium falciparum [2]) [%]	Inhibition (HepG2) [%]
COc1ccccc1-n1ccnc1SCC(=O)Nc1cc(C(F)(F)F)ccc1Cl	97	97	0
Clc1cccc(Cl)c1CCNCC1CCN(CC2CCCCC2)CC1.O=C(O)C(F)(F)F	98	94	39
Cc1cc(=NN=CC=Cc2ccccc2)c2ccccc2[nH]1	100	69	19
CCc1ccc(O)c(-c2cc(C(=O)Nc3ccc(OC)c(Cl)c3)[nH]n2)c1	93	97	15
Cc1ccc(O)c(C(=O)c2cnc3c(c2)c(-c2ccc(F)cc2)c(C#N)c(=O)n3C)c1	93	56	17
COc1cccc(CNC[C@@H](O)[C@H](Cc2ccccc2)NC(=O)c2cc(NC(C)C)cc(N3CCCCS3(=O)=O)c2)c1.O=CO	89	97	1
COc1cc2ncnc(Nc3ccc4nc(Cc5ccccc5)[nH]c4c3)c2cc1OC.Cl	87	28	0
O=C(/C=C/c1ccc(Cl)c(Cl)c1)NCCCCCN1CCC(NC(=O)Nc2ccc(F)cc2F)CC1	100	23	14
COc1cc(SC)ccc1C(=O)N1CC(C)CC(C)C1 (stereo unspecified)	98	66	5
Cc1cccc2nc(-c3cccc(-c4cccc(C(=O)NCCc5cn(C)cn5)c4)c3)[nH]c12	100	78	12
CCCc1cc(N2CCC(N3CCCC3)CC2)nc(Nc2ccc(OC)cc2)n1	94	14	15
COc1ccc2nccc(N3CCC(O)(CCNCc4ccc5c(n4)NC(=O)CS5)CC3)c2n1.Cl	99	21	10
O=C(NCCN1CCCCC1)N1CCCN(c2ncnc3cc(-c4ccccc4)sc23)CC1.O=C(O)C(F)(F)F	89	80	2
CCOC(=O)c1cc(C(=O)NCCCCN2CCC(c3cn(C)c4ccccc34)CC2)ccc1-c1ccc(C(F)(F)F)cc1	91	6	25
O=C(O)C(F)(F)F.c1cc(CN2CCCCC2)cc(-c2ccc(-c3nc4ccccc4[nH]3)cc2)c1	100	88	9
CCO[C@H]1CN[C@H](C#Cc2cc3c(Nc4ccc(OCc5cccc(F)c5)c(Cl)c4)ncnc3s2)C1.O=C(O)C(F)(F)F	100	37	8
COc1cccc(C(=O)N2CCOC(CCN3CCC(c4ccccc4)CC3)(c3ccc(Cl)c(Cl)c3)C2)c1 (stereo unspecified)	87	63	38
O=C(NCCN1CCC(c2ccncc2)CC1)c1cccc(Nc2nccc(Nc3ccc(Oc4ccccc4)cc3)n2)c1	100	91	60
CCCCCn1c(Sc2ccc(C#N)c([N+](=O)[O-])c2)nnc1-c1cc(OC)cc(OC)c1	93	24	17
Cc1cc2nc(-c3ccc(/C=C/C(=O)NCCCc4ccccc4)cc3)[nH]c2cc1C	96	13	15
